Where “and” joins values, the source holds several entries; their conditions need not be identical. Equal values may be shown once. Results filed as inconclusive are left out. A call without a number means that no potency is given here. Some compounds were tested as several samples or in several runs, with calls that do not always agree. Calls of active or inactive are those of the source. Unless noted, calls come from the whole dose curve; as a rule, active = well fitted curve in the direction sought with a large enough effect in the repeat runs; inconclusive = weak or mixed curves; inactive = no such curve, though single readings can be large; an effect the other way counts as inactive or inconclusive.
Experiments:
[1] = qHTS assay to identify small molecule antagonists of the retinoic acid receptor (RAR) signaling pathway (AID 1159552; note: nearly all actives have a fitted effect of over 50% in size)
Summary of the method: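 RARE-luc C3RL4 cells; cpds + 1 uM (final) retinol, 6 hr, 37 C/5% CO2; luciferase reagent, 30 min RT, luminescence readout. Inhibitors of retinol-driven signal scored.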

[2] = qHTS assay to identify small molecule agonists of the retinoic acid receptor (RAR) signaling pathway (AID 1159553); conditions: C3RL4 RARE luciferase reporter, agonist, 6 h; activation: at 73.3 µM (top of the series) unless noted; note: potency is the fitted concentration of half-maximal effect
Summary of the method: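 In this cell-based screen, 1,000 C3RL4 cells per well were cultured overnight, dosed with test chemicals in DMSO for 6 hr, and assessed for RARE luciferase luminescence.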

[3] = qHTS assay to identify small molecule antagonists of the estrogen related receptor (ERR) signaling pathway from Tox21 library - cell viability counter screen (AID 1224834); note: nearly all actives have a fitted effect of over 30% in size; note: potency is the fitted concentration of half-maximal effect
Summary of the method: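 Counter screen run in ERR cells (2,000 cells/well): cells pre-incubated 6 h, then treated with compounds for 17.5 h at 37 C. Fluorescence was read 30 min after CellTiter-Fluor addition.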

[4] = molecular target: Luciferin 4-monooxygenase (Photinus pyralis) (UniProt P08659); experiment: qHTS assay to identify small molecule inhibitors of firefly luciferase (AID 1224835); note: nearly all actives have a fitted effect of over 25% in size
Chain of Luciferin 4-monooxygenase (Photinus pyralis) (P08659 whole entry, looked up): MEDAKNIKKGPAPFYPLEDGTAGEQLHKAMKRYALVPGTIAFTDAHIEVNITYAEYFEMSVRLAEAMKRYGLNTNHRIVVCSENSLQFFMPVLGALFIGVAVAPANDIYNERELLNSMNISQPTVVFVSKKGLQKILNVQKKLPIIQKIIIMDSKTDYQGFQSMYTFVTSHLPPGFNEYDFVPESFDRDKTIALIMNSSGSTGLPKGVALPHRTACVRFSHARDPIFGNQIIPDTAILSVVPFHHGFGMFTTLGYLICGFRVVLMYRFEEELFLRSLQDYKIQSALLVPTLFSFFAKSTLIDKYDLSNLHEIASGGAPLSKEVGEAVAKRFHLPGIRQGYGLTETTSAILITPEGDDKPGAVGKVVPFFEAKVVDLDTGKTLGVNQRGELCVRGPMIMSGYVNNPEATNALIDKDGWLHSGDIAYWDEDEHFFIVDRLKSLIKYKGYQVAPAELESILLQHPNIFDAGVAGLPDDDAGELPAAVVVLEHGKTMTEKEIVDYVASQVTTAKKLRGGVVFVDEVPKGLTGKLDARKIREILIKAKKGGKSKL
Summary of the method: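 Biochemical qHTS: compounds run as interplate titrations against purified firefly enzyme, with D-luciferin and ATP each at its KM concentration. Light output recorded by CCD imaging.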

[5] = qHTS assay to identify small molecule agonists of the constitutive androstane receptor (CAR) signaling pathway - cell viability counter screen (AID 1224836); note: nearly all actives have a fitted effect of over 45% in size
Summary of the method: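 HepG2 cells stably carrying hCAR and a CYP2B6-2.2kb reporter were plated 4 h, then given compounds at 15 concentrations plus PK11195 (final 0.75 uM). After 23 h at 37 C, viability was read by CellTiter-Fluor fluorescence.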

[6] = qHTS assay to identify small molecule antagonists of the constitutive androstane receptor (CAR) signaling pathway - cell viability counter screen (AID 1224837); note: nearly all actives have a fitted effect of over 45% in size; note: potency is the fitted concentration of half-maximal effect
Summary of the method: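 CITCO at 50 nM final was added alongside compounds (15 concentrations) to double-stable hCAR/CYP2B6-2.2kb HepG2 cells. Following 23 hr at 37 C, cell viability was quantified by CellTiter-Fluor fluorescence intensity.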

[7] = molecular target: Nuclear receptor subfamily 1 group I member 3 (Homo sapiens) (UniProt Q14994); experiment: qHTS assay to identify small molecule antagonists of the constitutive androstane receptor (CAR) signaling pathway (AID 1224838); note: nearly all actives have a fitted effect of over 40% in size; note: potency is the fitted concentration of half-maximal effect
Chain of Nuclear receptor subfamily 1 group I member 3 (Homo sapiens) (Q14994 whole entry, looked up): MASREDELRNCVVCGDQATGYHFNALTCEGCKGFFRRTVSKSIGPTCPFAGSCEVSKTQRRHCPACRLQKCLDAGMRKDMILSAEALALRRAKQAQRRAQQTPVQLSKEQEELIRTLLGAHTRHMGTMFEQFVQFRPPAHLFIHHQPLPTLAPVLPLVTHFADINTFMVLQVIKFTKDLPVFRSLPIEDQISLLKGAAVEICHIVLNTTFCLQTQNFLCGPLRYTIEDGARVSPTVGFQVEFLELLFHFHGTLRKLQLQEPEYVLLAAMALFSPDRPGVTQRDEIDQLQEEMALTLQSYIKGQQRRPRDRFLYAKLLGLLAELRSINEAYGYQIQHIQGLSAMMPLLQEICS
Summary of the method: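 Inhibition of CITCO-driven (50 nM final) CYP2B6 reporter expression is measured in HepG2 cells stably carrying hCAR. Fifteen compound concentrations are applied for 24 h at 37 C, followed by luciferase luminescence.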

[8] = molecular target: Nuclear receptor subfamily 1 group I member 3 (Homo sapiens) (UniProt Q14994); experiment: qHTS assay to identify small molecule agonists of the constitutive androstane receptor (CAR) signaling pathway (AID 1224839); note: nearly all actives have a fitted effect of over 15% in size
Summary of the method: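 HepG2 cells stably expressing hCAR and a CYP2B6-2.2kb luciferase reporter were treated with compounds at 15 concentrations plus 0.75 uM PK11195 (final) for 24 h at 37 C; luminescence was read after ONE-Glo addition.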

[9] = qHTS assay to identify small molecule antagonists of the estrogen related receptor signaling pathway with the pleiotropic PPARgamma coactivator (PGC) from Tox21 10K library - cell viability counter screen (AID 1224840; active = well fitted cell-killing curve with a large enough effect in the repeat runs, not every such curve was filed as active; note: nearly all actives have a fitted effect of over 40% in size; note: potency is the fitted concentration of half-maximal effect)
Summary of the method: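 Readout: fluorescence intensity from CellTiter-Fluor after 30 min at 37 C/5% CO2. Preceded by 17.5 h treatment of PGC/ERR cells with DMSO-dissolved compounds, added 6 h post-seeding.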

[10] = molecular target: Thyrotropin receptor (Homo sapiens) (UniProt P16473); experiment: qHTS assay to identify small molecule agonists of the thyroid stimulating hormone receptor (TSHR) signaling pathway (AID 1224843; calls by dose curve; note: nearly all actives have a fitted effect of over 45% in size)
Chain of Thyrotropin receptor (Homo sapiens) (P16473 whole entry, looked up): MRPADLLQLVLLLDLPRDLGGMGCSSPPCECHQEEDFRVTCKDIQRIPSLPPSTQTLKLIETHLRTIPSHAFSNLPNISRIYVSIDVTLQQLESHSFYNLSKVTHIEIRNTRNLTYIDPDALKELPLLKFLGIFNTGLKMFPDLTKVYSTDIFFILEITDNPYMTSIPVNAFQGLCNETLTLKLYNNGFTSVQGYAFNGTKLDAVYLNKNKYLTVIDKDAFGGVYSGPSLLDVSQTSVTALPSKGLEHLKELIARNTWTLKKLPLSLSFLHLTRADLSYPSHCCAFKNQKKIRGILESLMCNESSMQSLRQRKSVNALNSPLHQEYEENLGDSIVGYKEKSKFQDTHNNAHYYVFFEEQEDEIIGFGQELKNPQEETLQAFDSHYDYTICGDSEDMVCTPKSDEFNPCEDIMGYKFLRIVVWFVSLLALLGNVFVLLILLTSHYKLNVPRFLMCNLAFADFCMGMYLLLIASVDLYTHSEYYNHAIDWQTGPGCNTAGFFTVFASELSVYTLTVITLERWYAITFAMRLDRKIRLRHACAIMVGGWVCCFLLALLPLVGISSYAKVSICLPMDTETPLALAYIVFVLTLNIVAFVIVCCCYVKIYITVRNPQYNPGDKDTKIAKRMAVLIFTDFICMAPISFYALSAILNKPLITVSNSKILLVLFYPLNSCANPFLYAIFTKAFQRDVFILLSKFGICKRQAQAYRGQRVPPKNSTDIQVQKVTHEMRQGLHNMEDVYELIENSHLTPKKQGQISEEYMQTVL
Summary of the method: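 Agonist-mode screen: TSHR HEK293 cells received test chemicals for half an hour at room temperature, then HTRF cAMP detection reagents for one hour prior to fluorescence measurement. Each chemical ran as a 15-concentration series, triplicated.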

[11] = qHTS assay to identify small molecule agonists of the hypoxia (HIF-1) signaling pathway - cell viability counter screen (AID 1224844; calls by dose curve; note: nearly all actives have a fitted effect of over 50% in size)
Summary of the method: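 In this counter screen, HRE-bla ME-180 cell viability after 17 hrs of compound exposure at 37C was read by CellTiter-Glo luminescence, multiplexed with the beta-lactamase reporter measurement.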

[12] = qHTS assay to identify small molecule antagonists of the estrogen related receptor signaling pathway with the pleiotropic PPARgamma coactivator (PGC) from Tox21 10K library (AID 1224841; call rule not given here; note: actives are mostly falling curves and most rising ones were filed inactive; nearly all actives have a fitted effect of over 50% in size; note: potency is the fitted concentration of half-maximal effect)
Summary of the method: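 One-Glo luminescence, measured after half an hour at room temperature, quantified reporter output of PGC/ERR cells. These had been plated at 2,000 per well, incubated 6 h, dosed with compounds in DMSO, then kept 18 h at 37 C.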

[13] = qHTS assay to identify small molecule agonists of the estrogen related receptor signaling pathway with the pleiotropic PPARgamma coactivator (PGC) from Tox21 10K library (AID 1224842); note: nearly all actives have a fitted effect of over 15% in size
Summary of the method: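 PGC/ERR reporter cell line, 2,000 cells per well, incubated 6 h at 37 C before 23 nL compound in DMSO was added. After 18 h at 37 C, One-Glo luminescence read following 30 min at room temperature.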

[14] = qHTS assay to identify small molecule antagonists of the estrogen related receptor (ERR) signaling pathway (AID 1224819; note: potency is the fitted concentration of half-maximal effect; nearly all actives have a fitted effect of over 50% in size)
Summary of the method: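 Seed ERR cells 2,000/well; rest 6 h at 37 C/5% CO2; pin compounds in DMSO; incubate 18 h at 37 C; add One-Glo; wait 30 min at room temperature; measure luminescence.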

[15] = qHTS assay to identify small molecule agonists of the estrogen related receptor (ERR) signaling pathway (AID 1224820)
Summary of the method: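 An ERR cell line provided by NTP was seeded at 2,000 cells per well and allowed to settle for 6 h before compounds in DMSO were added. After 18 h at 37 C, luciferase activity was measured by One-Glo luminescence.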

[16] = test system: estrogen-related receptor alpha (ERRalpha) with PGC-1alpha coactivator, human; experiment: qHTS assay to identify small molecule antagonists of the estrogen related receptor signaling pathway with the pleiotropic PPARgamma coactivator (PGC) (AID 1224821; calls by dose curve)
Summary of the method: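 A PGC/ERR cell line supplied by NTP is seeded, allowed 6 h at 37 C, and treated with test compounds in DMSO for 18 h. Signal is then measured as luciferase luminescence using One-Glo.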

[17] = qHTS assay to identify small molecule antagonists of the estrogen related receptor signaling pathway with the pleiotropic PPARgamma coactivator (PGC) cell viability counter screen (AID 1224822;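 note: potency is the fitted concentration of half-maximal effect; viability read after 17.5 h compound exposure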)
Summary of the method: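 17.5 h compound treatment of PGC/ERR cells at 37 C; readout CellTiter-Fluor fluorescence; run alongside the PGC/ERR antagonist screen to flag cytotoxic compounds.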

[18] = qHTS assay to identify small molecule agonists of the estrogen related receptor signaling pathway with the pleiotropic PPARgamma coactivator (PGC) (AID 1224823)
Summary of the method: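 Compounds dissolved in DMSO are added by pin tool to PGC/ERR cells that have settled for 6 h, and incubation continues 18 h at 37 C. Reporter output is measured as One-Glo luminescence.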

SMILES	Potency [1]	Potency [2]	Potency [3]	Potency [4]	Potency [5]	Potency [6]	Potency [7]	Potency [8]	Potency [9]	Potency [10]	Potency [11]	Potency [12]	Potency [13]	Potency [14]	outcome [15]	Potency [16]	Potency [17]	outcome [18]
NC(=O)NC(N)=O	inactive	inactive	inactive	inactive	inactive	inactive	inactive	inactive	inactive	inactive	inactive	–	–	–	–	–	–	–
Cc1cc(CC(=O)O)n(C)c1C(=O)c1ccc(Cl)cc1	inactive	–	inactive	inactive	inactive	inactive	–	–	inactive	inactive	inactive	–	–	–	–	–	–	–
OCC(O)CS (stereo not drawn)	inactive	–	inactive	–	inactive	inactive	inactive	inactive	inactive	–	inactive	–	–	–	–	–	–	–
CC(=O)Nc1ccc(CC(=O)O)cc1	–	–	inactive	inactive	inactive	inactive	inactive	inactive	inactive	inactive	inactive	inactive	inactive	–	–	–	–	–
CCCOCC(C)O (stereo not drawn)	inactive	inactive	inactive	inactive	inactive	inactive	–	–	inactive	–	inactive	inactive	inactive	–	–	–	–	–
c1cnc2c(c1)ccc1cccnc12	–	2.19 µM (active) and 9.69 µM (active) and 2.73 µM (active)	19.5 µM (active) and 2.17 µM (active) and 4.86 µM (active)	–	–	617 nM (active) and 1.93 µM (active)	219 nM (active) and inactive and 864 nM (active)	inactive	2.76 µM (active) and 2.73 µM (active)	inactive	inactive	777 nM (active) and 969 nM (active) and 1.72 µM (active)	inactive	2.98 µM (active)	inactive	2.03 µM (active)	6.68 µM (active)	inactive
